Screening data deposited in PubChem by National Center for Advancing Translational Sciences (NCATS).
AMA1 RON2 block – AMA1-RON2 (P. falciparum) interaction inhibition | AlphaScreen AMA1-biotinylated RON2 peptide binding | Potency, µM (highest dose often 58.2 µM), inactives show at the highest dose activity change, negative = inhibition, most hits filed as inhibitors | 360,000 tested, 0.2% active | AID 720542;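 also: potency is read from the fitted curve at half-maximal effect; 0% = vehicle wells and -100% = peptide control; nearly all actives have a fitted effect of over 45% in size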
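AMA1 (3D7) with his tag at 25 nM final met compounds first, then biotinylated RON2 peptide at 25 nM; detection used donor plus acceptor beads, 10 µg/mL apiece, read by AlphaScreen after 30 min at room temperature.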
Shiga toxin inh – inhibitors of Shiga toxin in Vero cells; Vero cells, Shiga toxin protein synthesis inhibition reporter; inhibition, % at 38.7 µM; 290,000 tested, 9.2% active; AID 2315; in the data active = inhibition mostly above about 28%, no sharp cut-off; inactive = mostly below about 43%; also: 0% is about no effect
CHX counter – counter-screen for Shiga toxin inhibitors: cycloheximide protein synthesis inhibition; cell reporter, cycloheximide protein synthesis inhibition counterscreen; max response, %; 300,000 tested, 12% active; in the data active = max response mostly above about 13%, no sharp cut-off; inactive = mostly below about 14%; also: read at 38.3 µM for the half of the compounds with a filed dose; 0% is about no effect
Pf growth 48h – inhibits P. falciparum growth in the first generation, 48 h. P. falciparum luciferase growth in erythrocytes, 48 h. Potency, µM (top dose mostly 28.7 µM), inactives show top-dose activity change, negative = inhibition, actives largely listed as inhibitors. 310,000 tested, 5.9% active. AID 504832; also: potency is read from the fitted curve at half-maximal effect; % is scaled to controls: 0 for no effect and ±100 for the full control effect
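Compounds are pin-transferred into medium, infected erythrocytes (2% hematocrit, 0.1% parasitemia final) are added, and plates sit one parasite generation at 37 C in 5% CO2. Detection reagent is then added and luminescence measured.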
HCV inh – blocks hepatitis C virus; Huh7.5.1 HCVcc-Cre infection, luciferase reporter, 44 h; 340,000 tested, 3.4% active; Potency, µM (series often up to 41.8 µM), without a hit: at the top dose activity change, negative = inhibition, actives largely listed as inhibitors; AID 651820; also: potency is read from the fitted curve at half-maximal effect; % is scaled to controls: 0 for no effect and ±100 for the full control effect
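After 44 h co-culture of compound, cells and HCVcc-Cre (~0.5 moi), substrate is added for 15 min at room temperature and luciferase measured over 15 sec. Cells were seeded at 1,000/well and pre-cultured 4 h.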
Pf growth 96h – inhibits malaria parasite growth, 96 h | P. falciparum luciferase reporter growth, 96 h | Potency, µM (doses to about 28.7 µM), inactives show top-dose activity change, negative = inhibition, actives largely listed as inhibitors | 320,000 tested, 6.9% active | AID 504834; also: potency is read from the fitted curve at half-maximal effect; % is scaled to controls: 0 for no effect and ±100 for the full control effect
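Erythrocytes infected with luciferase-expressing P. falciparum were dispensed at 2% hematocrit and 0.05% parasitemia (final), then incubated with compounds 96 hours at 37 C in 5% CO2. Luminescence after detection reagent addition reported growth.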
* marks the source's active call; other numbers are inactive results; i = inactive; ? = inconclusive; . = no result given; + = active, no number; [ ] = remark or other dose. Hits are enriched below; roughly 21% of the tested compounds scored in any of these assays. Unless noted, calls follow the shape of the dose curve; as a rule, active = well fitted curve in the direction sought with a large enough effect; inconclusive = small, poorly fitted or top-dose-only effect, or another doubt; inactive = no such curve, though single readings can be large; an effect the other way counts as inactive or inconclusive.

SMILES	AMA1 RON2 block	Shiga toxin inh	CHX counter	Pf growth 48h	HCV inh	Pf growth 96h
O=C(O)c1ccc(-c2ccc(-c3ccccc3)cc2)o1	.	i	1.8	.	.	.
CCc1sc(N(C(=O)Cc2ccccc2)c2ccccc2F)nc1-c1ccc(C)cc1	-2.5%	6.9	-6.0	?	-9.8%	10.4µM*
CCc1ccccc1-n1nnnc1SCC(=O)Nc1cc(C)on1	2.7%	6.8	6.2	-22.2%	-11.5%	9.28µM*
Cc1ccc(NC(=O)c2ccc3c(c2)OCO3)cc1S(=O)(=O)N1CCOCC1	-0.8%	.	.	-8.3%	-15.4%	?
C/C(=N\NC(=O)Cc1ccccc1)c1ccc(Br)s1	1.3%	-3.4	11.4	27.4%	-4.6%	77.8%
CCCN1CCC(=O)N([C@H](CSc2ccc(OC)cc2)CC(C)C)CC1	-1.0%	71.0*	26.8*	?	18.9%	?
COc1ccc(C(CNC(=O)c2ccc(C)c(S(=O)(=O)Nc3ccccc3OC)c2)N2CCCC2)cc1 (stereo not drawn)	69.1%	11.8	3.3	4.15µM*	-20.4%	?
COC(=O)N/N=C/c1ccc(-c2cccc(Cl)c2)o1	2.3%	54.8*	32.6*	22.0%	-20.8%	-23.3%
CC1(C)C(C(=O)NN2C(=O)c3ccccc3C2=O)C1(C)C	3.1%	12.5	0.2	.	?	-16.7%
O=C(NC[C@@H]1CC[C@@H](Cc2ccc(-c3ccccc3)cc2)O1)Nc1ccc(Br)cc1	-4.4%	.	.	.	5.01µM*	.
CCOC(=O)C1(Cc2ccccc2C)CCCN(C(=O)c2ccc(OC)o2)C1 (stereo not drawn)	-16.3%	-8.8	6.7	?	-3.7%	?
Cc1cc(O)cc2c1C1CCC3(C)C(O)CCC3C1C=C2 (stereo not drawn)	0.0%	.	.	.	?	.
Cc1ccccc1N=Nc1c(N)n[nH]c1N	52.0%	8.9	9.2	7.1%	-14.4%	2.94µM*
CCCOCc1ccc(O)c2ncccc12	-60.0%	17.3	1.2	11.7µM*	5.62µM*	4.65µM*
Clc1ccccc1Cn1c(/C=C/c2ccco2)nc2ccccc21	-19.5%	131.5*	90.0*	?	?	?
C=CCC(NC(=O)N(C)C)(C(=O)OC)C(C)O (stereo not drawn)	-7.0%	.	.	.	.	.
Cc1ccc(Nc2nc(=O)c3cccnc3s2)cc1	3.5%	71.7*	26.1*	95.3%	1.8%	6.9%
CCn1c(SCC(=O)NC2CC2)nnc1-c1ccc(F)cc1	-1.2%	-25.1	-2.1	15.5%	13.4%	16.5%
COC(=O)c1ccc2c(=O)[nH]c(CSc3nc(C)cs3)nc2c1	1.7%	67.3*	27.6*	75.4%	-4.6%	27.3%
O=C(/C=C/c1ccc(Cl)cc1)NCc1cccs1	-8.2%[11.6 µM]	91.7*	53.2*	70.2%	-5.6%	12.7%
Cc1ccccc1C1C(C#N)=C2NC(=O)c3c(sc4c3CCCCC4)N2C2=C1C(=O)CC(C)(C)C2 (stereo not drawn)	.	-7.0	-2.7	?	.	-0.3%
Cc1nc2ccccn2c1C(=O)Nc1ccc(Cl)cc1	-17.2%	51.6	24.4*	59.0%	1.4%	38.2%
CN1CCN(C(=O)COc2ccc(Oc3ccccc3)cc2)CC1	-2.6%	47.1	5.8	2.5%	?	-0.9%
COc1ccc(-n2nc3c(N4CCC(C(=O)NCc5ccco5)CC4)nnc(C)c3c2C)cc1	-3.2%	2.4	-7.2	?	3.4%	44.6%
CC(C)n1ncc2c(C(=O)O)cc(C3CC3)nc21	5.7%	-12.0	-2.5	-2.3%	10.0%	19.5%
SMILES	AMA1 RON2 block	Shiga toxin inh	CHX counter	Pf growth 48h	HCV inh	Pf growth 96h
c1ccc2c(NCCc3c[nH]c4ccccc34)c3ccccc3nc2c1	?	24.3	-11.1	0.586µM*	14.1µM*	3.29µM*
COc1ccccc1CCNC(=O)C(=O)NCC1OCCN1S(=O)(=O)c1ccc2c(c1)OCCO2 (stereo not drawn)	-5.1%	-6.6	14.2	?	?	?
COc1ccc(CCNC(=O)CN(Cc2ccc(Cl)cc2)S(C)(=O)=O)cc1OC	0.0%	-7.0	-4.2	0.0%	-4.9%	14.7µM*
CCCN1CCC[C@@H]2Cc3cn[nH]c3C[C@H]21	.	-8.7	0.8	.	.	.
Nc1n[nH]c(N)c1N=Nc1ccc(Cl)cc1Cl	3.3%	38.1*	51.7*	92.1%	-0.5%	57.8%
CCc1nnc(NS(=O)(=O)c2ccc(NC(=O)CCC(=O)OC)cc2)s1	2.6%	-10.8	0.3	0.0%	19.6%	?
CC(=O)n1cc(/C=N/NC(=O)c2ccc(Cl)cc2)c2ccccc21	-2.0%	61.3*	41.0*	74.0%	-21.1%	?
O=C1NC(=O)/C(=C/c2ccc(-c3cc(C(=O)O)ccc3Cl)o2)S1	-4.4%	-7.1	-1.0	5.5%	8.4%	?
C[C@@H](CSc1ccccc1)CN1CC[C@H](NC(=O)OCc2ccccc2)CCC1=O	11.0%	-7.3	-2.0	-8.4%	11.2µM*	?
Cc1noc(C)c1C(=O)NCCc1c(C)[nH]c2ccccc12	-7.9%	25.7	-0.9	0.4%	-7.3%	?
O=C1c2ccccc2C(=O)c2c(Nc3ccc(CCO)cc3)ccc(O)c21	8.91µM*	-5.5	8.8	?	?	?
Cc1ccnc(NC(=O)CCC(=O)N(CC(=O)NCCc2ccccc2)Cc2ccco2)c1	-1.9%	19.0	5.4	?	1.3%	?
CN1/C(=C\C=O)C(C)(C)c2ccccc21	1.2%	-2.2	-2.3	2.2%	6.1%	5.5%
COc1ccc(C(=O)COc2ccc(F)cc2)c(O)c1	-1.9%	69.1*	28.9*	33.3%	5.1%	117.6%
CCCCN1C(=O)C(C(=O)OCC)CC2=C1CCCC2=O (stereo not drawn)	-5.9%	.	.	.	-19.8%[8.37 µM]	.
CCCC(C)NC(=O)COc1ccc(Sc2ccc(OCC(=O)NC(C)CCC)cc2)cc1 (stereo not drawn)	-18.8%	-5.1	-1.4	7.38µM*	?	?
Cc1cccc(Nc2nc(-c3ccc(F)cc3)cs2)n1	-8.2%	104.6*	45.6*	152.7%	?	11.7µM*
CC(C)n1ncc2c(C(=O)N3CCN(Cc4ccc(Br)s4)CC3)cc(C3CC3)nc21	14.1%	.	.	4.15µM*	10µM*	11.7µM*
CCOCCn1c(CN2CCN(c3ccc(F)cc3)CC2)nc2c1c(=O)n(C)c(=O)n2C	4.8%	-16.2	1.1	.	?	7.38µM*
Cc1ccc(C2C(C#N)=C(N)Oc3n[nH]c(C)c32)cc1 (stereo not drawn)	6.1%	-7.5	-3.6	3.6%	16.6%	.
O=c1oc2ccccc2cc1-c1nc(-c2cccs2)cs1	15.8%	36.7	13.7*	.	16.7%	35.8%
COc1cccc2cc(-c3nc(-c4cccs4)cs3)c(=O)oc12	21.0%	127.3*	37.3*	34.1%	2.3%	?
